DT40 TDP1 CPT – growth inhibition of DT40 Tdp1-/-;hTDP1 cells with camptothecin (screen for TDP1 inhibitors); Potency, µM (series often up to 46.2 µM), actives largely listed as inhibitors; 12% of 420,000 active; chicken DT40 Tdp1-/-;hTDP1 cells + 20 nM CPT, ATP luminescence, 48 h; note: nearly all actives have a fitted effect of over 55% in size
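Chicken DT40 Tdp1-/- cells complemented with human TDP1, 400 cells/well, exposed to compounds plus 20 nM camptothecin for at least 48 h at 37 C; viability read as ATP content by CellTiter-Glo luminescence.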
DT40 TDP1 no CPT – qHTS for Inhibitors of human tyrosyl-DNA phosphodiesterase 1 (TDP1): qHTS in cells in absence of CPT; DT40 Tdp1-/- hTDP1 cells, no CPT, ATP luminescence, 48 h; Potency, µM (titrated, usually from 46.2 µM), usual class: inhibitors; 15% of 420,000 active; AID 686978, 2013; note: nearly all actives have a fitted effect of over 55% in size
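Growth kinetics read by CellTiter-Glo luminescence after ≥48 hr at 37 °C. Cells: DT40 Tdp1-/- stably carrying human TDP1, 400 per well, compound exposure in the absence of CPT (DMSO vehicle).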
IL-1B inflam inh – inhibitors of inflammasome signaling (IL-1 beta secretion); activity change, % at 57.5 µM; THP-1 LPS/ATP IL-1B secretion, AlphaLISA, 16 h; hits give low values; 4.7% of 360,000 active; in the data active = activity change below about -50%; inconclusive = mostly about -30% to -49%
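THP-1 cells pretreated 1 hr with compounds (up to 57.5 uM final), then stimulated with LPS (250 ng/mL final) plus ATP (1.25 mM final); secreted IL-1B measured by AlphaLISA after 16 hr, decreased signal indicating inhibition.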
TGFb inhibitor – blocks TGF-b signaling | HepG2 CAGA-GFP TGF-b/SMAD3 reporter, GFP fluorescence, 18 h; TGF-beta stimulated, 500 pg/mL final | Potency, µM (doses to about 46.1 µM), actives largely listed as inhibitors | 1.2% of 410,000 active | AID 588855; note: nearly all actives have a fitted effect of over 65% in size
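Per well, imaged GFP fluorescence of HEPG2 CAGA-GFP cells gives the signal; cells get compound, then TGF-beta (500 pg/mL final), 18 h at 37 degrees C; %Activity versus -TGF-beta and +DMSO controls.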
HepG2 viability – counter-screen for TGF-b inhibitors: cytotoxicity in HepG2 cells | HepG2 CAGA-GFP viability, ATP luminescence, 18 h | Potency, µM (doses to about 46.1 µM), most hits filed as cytotoxic | 0.76% of 410,000 active | AID 588856
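CellTiter-Glo luminescence gave cytotoxicity after 18 hours at 37 degrees C. The cells were HepG2 CAGA-GFP in 1% FBS DMEM, stimulated with 500 pg/mL TGF-beta after compound addition. %Activity was normalised to no-cell wells (complete cell-killing) and DMSO (no toxicity), and curves were fitted and classified.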
TDP1 block – blocks human tyrosyl-DNA phosphodiesterase 1. 0.28% of 350,000 active. Q9NUW8. recombinant TDP1, AlphaScreen DNA substrate cleavage. Potency, µM (highest dose often 130 µM), usual class: inhibitors; note: nearly all actives have a fitted effect of over 40% in size
Target sequence (Q9NUW8 whole entry, looked up): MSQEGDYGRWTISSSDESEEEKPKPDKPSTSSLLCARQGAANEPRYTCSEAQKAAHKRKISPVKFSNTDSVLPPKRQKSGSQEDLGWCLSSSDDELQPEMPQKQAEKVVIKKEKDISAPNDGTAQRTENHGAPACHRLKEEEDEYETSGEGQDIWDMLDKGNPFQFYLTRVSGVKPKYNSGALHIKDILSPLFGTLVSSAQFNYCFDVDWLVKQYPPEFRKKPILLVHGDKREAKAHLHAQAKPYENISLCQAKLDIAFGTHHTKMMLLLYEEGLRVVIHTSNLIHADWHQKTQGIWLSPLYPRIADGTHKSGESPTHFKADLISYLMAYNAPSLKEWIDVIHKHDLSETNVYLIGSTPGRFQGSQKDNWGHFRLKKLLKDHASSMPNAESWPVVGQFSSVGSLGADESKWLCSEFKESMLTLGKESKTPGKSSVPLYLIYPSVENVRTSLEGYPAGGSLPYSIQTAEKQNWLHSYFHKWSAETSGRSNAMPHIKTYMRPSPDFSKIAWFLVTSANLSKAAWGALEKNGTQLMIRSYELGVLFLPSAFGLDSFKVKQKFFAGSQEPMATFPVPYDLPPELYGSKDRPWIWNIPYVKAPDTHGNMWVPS
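Signal: AlphaScreen proximity between streptavidin donor and anti-FITC acceptor beads on intact substrate. Reaction: Tdp1 1 nM, substrate 15 nM final, 5 min RT after 15 min compound preincubation.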
Hits are given with their value; n = inactive; u = inconclusive; x = no result given; [ ] = remark or other dose. In the library only some 18% were active in any assay of this set; here they are far more common. Unless noted, calls come from the whole dose curve; as a rule, active = well fitted curve in the direction sought with a large enough effect; inconclusive = small, poorly fitted or top-dose-only effect, or another doubt; inactive = no such curve, though single readings can be large; an effect the other way counts as inactive or inconclusive.

SMILES | DT40 TDP1 CPT | DT40 TDP1 no CPT | IL-1B inflam inh | TGFb inhibitor | HepG2 viability | TDP1 block
CC(=O)NCCNC(=O)c1ccc2c(c1)S(=O)(=O)c1ccccc1C2=O | n | n | n | n | n | n[0.0935 µM]
CCN1CCN(C2=C(NS(=O)(=O)c3ccc(Br)cc3)C(=O)c3ccccc3C2=O)CC1 | 21µM | 23µM | n | 13µM | 18µM | n
CC(C)n1cc(CN2CCC(Oc3ccc(C(=O)N4CCCC4)cc3)CC2)cn1 | n | n | n | n | n | n
CCN(CC)c1ccc(-c2n[nH]c(=S)n2-c2ccccc2)cc1 | 18µM | 23µM | n | n | n | n
CC1CCCC/C1=N\NC(=S)Nc1cccnc1 (stereo not given) | n | n | n | n | n | n
COCCCN1C(=O)C(CC(=O)NC2CCCCC2)CC(C(=O)N(C)C)=C1C (stereo not given) | n | n | n | n | n | x
CNC1CCCN(c2c(F)cc3c(=O)c(C(=O)O)cn(C4CC4)c3c2OC)C1 (stereo not given) | n | n | x | x | x | x
O=C(CSc1nnc2ccc(-c3ccc(Br)cc3)nn12)NCC1CCCO1 (stereo not given) | 21µM | u | u | n | n | x
CCC(=O)OCc1cc(=O)n2nc(C3CC3)sc2n1 | n | n | x | n | n | n
CCOC(=O)c1sc2nc(CSc3ccccc3)nc(NCCN(C)C)c2c1C | 16µM | u | u | n | n | n
Cc1cc2cc(CNC(=O)Cc3ccc([N+](=O)[O-])cc3)ccc2n1C | n | n | n | n | n | n
O=c1c2ccccc2oc2cc(NCCCN3CCOCC3)ccc12 | u | u | -51 | u | n | x
CCC[C@@H](CN[C@@H](CNC)[C@H](C)CC)NCC1CCC(C(C)(C)C)CC1 (stereo not given in full) | 1.03µM | 0.651µM | -52.5 | u | n | x
COc1ccc(C(C)=O)cc1Cn1c(C)c(C(=O)NCc2cccc(Cl)c2)sc1=O | u | 21µM | n | u | n | x
CC(C(=O)Nc1ccccc1-c1ccccc1)N(C)Cc1nc2ccccc2c(=O)[nH]1 (stereo not given) | 13µM | 21µM | n | n | n | n
Cc1cc2cc(C(c3nnnn3C(C)(C)C)N(Cc3ccco3)CC3CCCO3)c(=O)[nH]c2cc1C (stereo not given) | u | u | n | n | n | n
O=C(Nc1ccc(Cl)cc1)c1nc[nH]c1C(=O)NCCCCNC(=O)c1[nH]cnc1C(=O)Nc1ccc(Cl)cc1 | 5.8µM | 4.61µM | u | n | n | n
CC(=O)Nc1ccc(/C=C2\CCc3ccccc3C2=O)cc1 | n | n | -96 | n | n | x
COc1ccc(C2C(=O)N(C3CCCCC3)CC(=O)N2Cc2ccc3c(c2)OCO3)cc1 (stereo not given) | u | u | n | n | n | n
CCOc1ccc(-c2nnc(SCC(=O)N(CC)c3cccc(C)c3)o2)cc1 | 20.6µM | 10.3µM | x | n | n | n
CC(C)(C)NCC(O)CSc1nc(-c2ccc(C(N)=O)s2)cs1 (stereo not given) | n | n | x | x | x | x
COc1cc(CC(=O)OCC(=O)Nc2sccc2C(N)=O)cc(OC)c1OC | 29µM | 16µM | n | n | n | n
O=C1C(NS(=O)(=O)c2cccs2)=C(N2CCOCC2)C(=O)c2ccccc21 | u | u | n | u | n | n
COc1ccc(C(=O)c2sc(Nc3ccccc3)nc2C)cc1 | u | u | -70.1 | n | n | x
CCc1c(C)sc2c1CCN(Cc1ccccc1)C2c1ccccc1 (stereo not given) | 7.31µM | 2.91µM | x | u | n | n
CC1(C(=O)NS(=O)(=O)c2cccc(F)c2)CCN1C(=O)Cc1cccc2ccccc12 (stereo not given) | n | n | n | n | n | x
CN(C)CCCN(C(=O)c1ccc2c(c1)CCCC2)c1nc2c(F)cccc2s1 | 20.6µM | 23.1µM | -62.3 | u | n | n
Cc1ccc(C)c(C(=O)C(C)Sc2nc3nn(-c4ccccc4)c(=O)c-3c3n2CCCCC3)c1 (stereo not given) | u | 21µM | n | n | n | n
Fc1cccc(Nc2nc(N3CCOCC3)nc(N3CCOCC3)n2)c1 | 18µM | n | u | n | n | x
